Numbering of substitutions follows the chain as printed. Whole data set: some 24,000 sequences, median “enrichment r” near 0.99, cut for the highest 2% near 3.7. The entries come from a sample that favours the highest values as a whole.
T1: UNK ZnF1-3 (human, UniProt Q9C0B0 31-174)
T1 sequence: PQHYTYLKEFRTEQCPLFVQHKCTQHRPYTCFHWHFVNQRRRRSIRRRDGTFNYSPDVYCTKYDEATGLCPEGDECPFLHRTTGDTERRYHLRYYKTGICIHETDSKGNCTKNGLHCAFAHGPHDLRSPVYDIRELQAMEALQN

B1: chr1:89346535:89346536:+_ENSMUSG00000048000_ENSMUST00000174671|mus_mus|motif|central (ssRNA)
RNA: GGGAGUUCUACAGUCCGACGAUCAAGAUGCCUCUUAAACGAGACAAAUUUUCACAUAAGGGCCCAAAACAAACUGGUCCGGGUCCUUGAAGUAAAAAUAUUUAUGGGAGGAGGGGAGAUCAGUUUUUAUAUGAAAGGAAAAUUCAACAGAGGAUUGAGCAUCA
B2: chr1:89346535:89346536:+_ENSMUSG00000048000_ENSMUST00000174671|mus_hu|FALSE|FALSE (ssRNA)
RNA: GGGAGUUCUACAGUCCGACGAUCAGCUGCCUCUUAAACGAGACAAAUUUUCAGCAGAAGGGCCCAAAACAAAAUGGUCCUAGUCCUCUGAAGUAAAAAUAUUUAUGGGAAAAAUCAGUUUUUGUAAGAAAGAAAAAUUAAGAACAACAGAGGAUUGAGCAUCA
B3: chr1:89346535:89346536:+_ENSMUSG00000048000_ENSMUST00000174671|mus_hu|motif|central (ssRNA)
RNA: B2 RNA with U80G, A81G
B4: chr2:42509997:42509998:+_ENSG00000143924_ENST00000318522|hu_mus|hu_hu_hu_mus_True|78_78 (ssRNA)
RNA: GGGAGUUCUACAGUCCGACGAUCUCGCUGAGUCCUCUCCUCAUAAUUAAACAGGACUACUACUGAUGCGAUAAAAUAAACUAUCUCCCCUGUGGGAAGCAGGUAUACAUUCGCUCUACAGUCCUUUCCUCGAUAACCGUAUACCAACAGAGGAUUGAGCAUCA
B5: chr10:13251168:13251169:-_ENSMUSG00000019809_ENSMUST00000019945|mus_hu|FALSE|FALSE (ssRNA)
RNA: GGGAGUUCUACAGUCCGACGAUCAGCCAUAUUGUCUAGAAGUCUACUAAAACCUCGGUUUAAACAGGUAUUCAAAACUGUACUAAAAUCUGGGCUUUCCAACAUGUCUCUAGUUUCAUUGAGAAGUUUAAUAGUGGUAAUGUCCAACAGAGGAUUGAGCAUCA
B6: chr16:732453:732454:+_ENSG00000103266_ENST00000219548|hu_mus|FALSE|FALSE (ssRNA)
RNA: GGGAGUUCUACAGUCCGACGAUCUGCCAGGCAGGACAUGGGGCCUCAAUAGUCCUCUACCCAGCCGUUCUCAGAGAUGAAAGCGUCAAUGACUUCCUUCAUGGCCAAGUUGGGGAUGAGCUGUUCCUGGGUCAGAGGGCUCCGCAACAGAGGAUUGAGCAUCA
B7: chr9:95013113:95013114:-_ENSG00000196305_ENST00000443024|hu_hu|hu_hu_hu_mus_False|1_88 (ssRNA)
RNA: GGGAGUUCUACAGUCCGACGAUCCUCAGUCAGAAAGGGCGUGUAAGGAGCCAUAAGUCUGCACAGAGAAAGCAGGACACUGAACAGUGUCUCCAGAGCCAUGACACAGUCUUCCACCCCACUCUCACCCUUUAACCUUCUGCGCAACAGAGGAUUGAGCAUCA
B8: chr11:94154035:94154036:-_ENSMUSG00000020863_ENSMUST00000107820|mus_mus|FALSE|FALSE (ssRNA)
RNA: GGGAGUUCUACAGUCCGACGAUCAAUAGUUAAGUUUUAAAGCAUAUGUUUCUGCCAAUGUACCAACACAAGAUGGACUUAAUACCAAAAAGAAAAAAAAAACAGUUCAACCUUUUUAUUAAAAAAAAAAAGAAAAAGAAAAAGCAACAGAGGAUUGAGCAUCA
B9: chr9:56975896:56975897:+_ENSMUSG00000042557_ENSMUST00000167715|mus_hu|FALSE|FALSE (ssRNA)
RNA: GGGAGUUCUACAGUCCGACGAUCACAUCAAAGCAUAUUUCUUUUAAUAAAAAAUUGACAGUAUGUACAUUAUGUACAAAAAAACAAGUUAAAAUUGUGUGUGUGUGUGCGUGUGUGUGUCAGAGAGUAAAGCUGGUGGAUGGCCAACAGAGGAUUGAGCAUCA
B10: chr7:135612270:135612271:-_ENSG00000105887_ENST00000393085|hu_mus|hu_hu_hu_mus_False|28_38 (ssRNA)
RNA: GGGAGUUCUACAGUCCGACGAUCGUUUUUUUCUGAGAUGUUAAAUAGUACUUCAGUGGAAAACAAAACUUAACCUUUUAUUAAUGCGUGUUGUACCAGAAAGCAAACAUGGUUUUACAUUUAUUCAAAAAUAUUAACAUUAAGCAACAGAGGAUUGAGCAUCA
B11: chr7:135612270:135612271:-_ENSG00000105887_ENST00000393085|hu_mus|hu_hu_hu_mus_False|1_58 (ssRNA)
RNA: GGGAGUUCUACAGUCCGACGAUCGUUUUUUUCUGAGAUGUUAAAUAGUACUUCAGUGGAAAACAAAACUUAACCUUUCGCUAAUGCGUGUUGUACCAAAAGCAGACAUUUUAGCUUCAUUUAUUCAAAAAUAUUAAGAACAUUCAACAGAGGAUUGAGCAUCA
B12: chr7:135612270:135612271:-_ENSG00000105887_ENST00000393085|hu_mus|hu_hu_hu_mus_False|38_48 (ssRNA)
RNA: B10 RNA with G87A, U91A, C107A, A108U, G110U, G111U, U112A, U113G, U114C, A116U
B13: chr16:30313237:30313238:-_ENSMUSG00000022533_ENSMUST00000100013|mus_hu|FALSE|FALSE (ssRNA)
RNA: GGGAGUUCUACAGUCCGACGAUCCAACCCUGAGGGAGACACACAUUAAAAAUCUUGUUAUUUAUUUAAAAAGUUAAAAAGUUACAUAUCAUUAUUUAACAAUUACUUUCCCAGACAUUUCUGUCCUUUAAGUAUGUGCAUAAACAACAGAGGAUUGAGCAUCA
B14: chr7:135612270:135612271:-_ENSG00000105887_ENST00000393085|hu_mus|hu_hu_hu_mus_False|38_88 (ssRNA)
RNA: GGGAGUUCUACAGUCCGACGAUCGUUUUUUUCUGAGAUGUUAAAUAUUCAGUGGAGGGAAAACAAAACUUAACCUUUUAUUAAUGCGUGUUGUACCAGAAAGCAAAAUUUUAGCUUCAUUUAUUCAAAAAUAUUAACAUUAAGCAACAGAGGAUUGAGCAUCA
B15: chr16:30313237:30313238:-_ENSMUSG00000022533_ENSMUST00000100013|mus_mus|FALSE|FALSE (ssRNA)
RNA: GGGAGUUCUACAGUCCGACGAUCAACAACCCUGAGGGAGACCCACAUUAAAAAAUCUUAUUUAUUUAAAAAGUUAAAAAGCUACAUAUCAUUAUUUAACAAUUACUUUACCAGACAUUUCUGUCCUUUAAGUAUGUGCAUAAACAACAGAGGAUUGAGCAUCA
B16: chr7:135612270:135612271:-_ENSG00000105887_ENST00000393085|hu_mus|hu_hu_hu_mus_False|28_108 (ssRNA)
RNA: GGGAGUUCUACAGUCCGACGAUCGUUUCUGAGAUGUAUGUUAAAUAGUACUUCAGUGGAAAACAAAACUUAACCUUUUAUUAAUGCGUGUUGUACCAAAAGCAGACCAUGGUUUUACAUUUAUUCAAAAAUAUUAACAUUAAGCAACAGAGGAUUGAGCAUCA
B17: chr1:58468927:58468928:-_ENSMUSG00000026034_ENSMUST00000148330|mus_mus|mus_mus_mus_hu_False|28_48 (ssRNA)
RNA: GGGAGUUCUACAGUCCGACGAUCAAUUACUGAAAAAGAUGUUCAUUACCUUAGCUAUGUACUUAAUGAACCAAAUUACCCAAACAACAUAAAAUGUGCAAUAUAAAAAGCUAUACAAUUUACAAAGCUGUACAAAAUAACUUACAACAGAGGAUUGAGCAUCA
B18: chr7:135612270:135612271:-_ENSG00000105887_ENST00000393085|hu_mus|hu_hu_hu_mus_False|28_58 (ssRNA)
RNA: B10 RNA with U78C, A79G, U80C, G98A, A101G, G102C, C103A, A104G, A106C

These binders were tested against T1, UNK ZnF1-3 (assay: nsRBNS (natural sequence RNA bind-n-seq); RBNS binding buffer (assumed for nsRBNS): 25 mM Tris pH 7.5, 150 mM KCl, 3 mM MgCl2, 0.01% Triton X-100, 500 ug/ml BSA, 20 U/ml SUPERase-In, 4 C; UNK is unkempt and MSI1 is Musashi-1; names of the RNAs are library labels; protein concentration not given here; high values mean tight binding).

Q: For B1, which binding signal is on record?
A: Its binding signal is 0.843 enrichment R.

Q: B2 was tested. Which binding signal did it give?
A: Its binding signal is 14.4 enrichment R.

Q: With B3 as the binder, how does the binding signal read?
A: The binding signal was 10.8 enrichment R.

Q: B4 was tested. Which binding signal did it give?
A: Its binding signal is 0.957 enrichment R.

Q: How did the binding signal turn out when B5 was run?
A: Its binding signal is 1.27 enrichment R.

Q: With B6 as the binder, how does the binding signal read?
A: Its binding signal is 1.44 enrichment R.

Q: For B7, which binding signal is on record?
A: The binding signal was 1.12 enrichment R.

Q: Which binding signal does the source give for B8 here?
A: The binding signal was 6.23 enrichment R.

Q: With B9 as the binder, how does the binding signal read?
A: The binding signal was 5.76 enrichment R.

Q: How did the binding signal turn out when B10 was run?
A: Its binding signal is 0.956 enrichment R.

Q: How did the binding signal turn out when B11 was run?
A: The binding signal was 0.611 enrichment R.

Q: With B12 as the binder, how does the binding signal read?
A: Its binding signal is 1.66 enrichment R.

Q: Which binding signal does the source give for B13 here?
A: The binding signal was 3.61 enrichment R.

Q: B14 was tested. Which binding signal did it give?
A: Its binding signal is 4.08 enrichment R.

Q: For B15, which binding signal is on record?
A: Its binding signal is 4.91 enrichment R.

Q: Which binding signal does the source give for B16 here?
A: The binding signal was 0.924 enrichment R.

Q: With B17 as the binder, how does the binding signal read?
A: Its binding signal is 0.529 enrichment R.

Q: B18 was tested. Which binding signal did it give?
A: The binding signal was 1.03 enrichment R.
